# Experiments:
# [1] = target: T1, Phosphorylase b kinase gamma catalytic chain, liver/testis isoform (Homo sapiens) (UniProt P15735); details: at 1 µM
# T1 sequence (whole entry): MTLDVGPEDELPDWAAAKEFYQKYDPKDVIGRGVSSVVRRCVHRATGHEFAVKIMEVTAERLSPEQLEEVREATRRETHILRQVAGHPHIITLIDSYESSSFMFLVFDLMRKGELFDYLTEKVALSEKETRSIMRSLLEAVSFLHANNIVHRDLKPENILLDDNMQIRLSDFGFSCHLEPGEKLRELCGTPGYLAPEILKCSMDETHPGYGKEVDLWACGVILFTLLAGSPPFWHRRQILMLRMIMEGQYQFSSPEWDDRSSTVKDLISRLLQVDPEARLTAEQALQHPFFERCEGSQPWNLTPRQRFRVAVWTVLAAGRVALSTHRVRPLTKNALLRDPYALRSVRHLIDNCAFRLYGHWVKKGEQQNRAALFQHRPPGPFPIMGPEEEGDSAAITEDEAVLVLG
# [2] = target: T1, Phosphorylase b kinase gamma catalytic chain, liver/testis isoform (Homo sapiens); details: at 10 µM
# [3] = target: Serine/threonine-protein kinase pim-1 (Homo sapiens) (UniProt P11309); details: at 1 µM
# Serine/threonine-protein kinase pim-1 (Homo sapiens), sequence (P11309 whole entry, looked up): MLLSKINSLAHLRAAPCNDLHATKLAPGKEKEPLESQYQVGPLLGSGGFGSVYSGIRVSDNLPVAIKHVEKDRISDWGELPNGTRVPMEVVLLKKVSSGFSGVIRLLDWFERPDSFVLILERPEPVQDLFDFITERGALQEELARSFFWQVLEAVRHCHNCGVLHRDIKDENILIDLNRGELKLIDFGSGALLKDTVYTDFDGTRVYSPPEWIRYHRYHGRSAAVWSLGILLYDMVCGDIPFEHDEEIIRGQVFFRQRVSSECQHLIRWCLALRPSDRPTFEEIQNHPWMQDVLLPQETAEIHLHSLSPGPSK
# [4] = target: Serine/threonine-protein kinase pim-1 (Homo sapiens) (UniProt P11309); details: at 10 µM
# [5] = target: Serine/threonine-protein kinase pim-2 (Homo sapiens) (UniProt Q9P1W9); details: at 1 µM
# Serine/threonine-protein kinase pim-2 (Homo sapiens), sequence (Q9P1W9 whole entry, looked up): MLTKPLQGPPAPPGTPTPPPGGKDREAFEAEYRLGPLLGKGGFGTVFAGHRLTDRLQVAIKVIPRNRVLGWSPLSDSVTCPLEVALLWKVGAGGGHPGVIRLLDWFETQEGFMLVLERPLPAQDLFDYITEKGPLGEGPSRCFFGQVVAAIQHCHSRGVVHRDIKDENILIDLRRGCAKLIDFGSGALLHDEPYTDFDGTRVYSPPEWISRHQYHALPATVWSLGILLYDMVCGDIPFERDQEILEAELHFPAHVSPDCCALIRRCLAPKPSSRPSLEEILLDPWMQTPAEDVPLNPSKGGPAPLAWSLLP
# [6] = target: Serine/threonine-protein kinase pim-2 (Homo sapiens) (UniProt Q9P1W9); details: at 10 µM
# [7] = target: Serine/threonine-protein kinase pim-3 (Homo sapiens) (UniProt Q86V86); details: at 1 µM
# [8] = target: Serine/threonine-protein kinase pim-3 (Homo sapiens) (UniProt Q86V86); details: at 10 µM
# [9] = target: Serine/threonine-protein kinase PLK1 (Homo sapiens) (UniProt P53350); details: at 1 µM
# Serine/threonine-protein kinase PLK1 (Homo sapiens), sequence (P53350 whole entry): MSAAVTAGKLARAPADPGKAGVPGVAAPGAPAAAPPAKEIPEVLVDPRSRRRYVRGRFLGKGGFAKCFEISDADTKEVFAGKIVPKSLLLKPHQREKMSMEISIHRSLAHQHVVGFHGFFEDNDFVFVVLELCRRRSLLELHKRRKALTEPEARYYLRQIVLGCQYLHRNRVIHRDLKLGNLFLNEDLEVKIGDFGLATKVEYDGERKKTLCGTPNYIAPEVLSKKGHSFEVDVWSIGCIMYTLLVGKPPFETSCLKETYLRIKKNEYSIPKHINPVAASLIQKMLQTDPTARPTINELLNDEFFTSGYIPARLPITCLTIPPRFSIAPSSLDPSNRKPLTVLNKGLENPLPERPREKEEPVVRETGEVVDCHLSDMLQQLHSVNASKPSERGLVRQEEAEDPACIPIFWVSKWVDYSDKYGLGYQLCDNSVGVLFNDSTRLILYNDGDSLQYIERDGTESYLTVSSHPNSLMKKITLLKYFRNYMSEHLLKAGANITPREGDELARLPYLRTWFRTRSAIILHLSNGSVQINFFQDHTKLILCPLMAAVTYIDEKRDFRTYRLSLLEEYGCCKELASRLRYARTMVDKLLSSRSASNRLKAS
# [10] = target: Serine/threonine-protein kinase PLK1 (Homo sapiens) (UniProt P53350); details: at 10 µM
structure (smiles),measurement,setting,value
CCC(=O)Nc1ccc2ncnc(Nc3cccc(Br)c3)c2c1,residual activity,[1],90%
same,residual activity,[2],108%
same,residual activity,[3],80%
same,residual activity,[4],86%
same,residual activity,[5],104%
same,residual activity,[6],94%
same,residual activity,[7],92%
same,residual activity,[8],85%
same,residual activity,[9],93%
same,residual activity,[10],71%
COc1cccc(-c2cc(=O)c3ccccc3o2)c1N,residual activity,[1],113%
same,residual activity,[2],117%
same,residual activity,[3],82%
same,residual activity,[4],58%
same,residual activity,[5],126%
same,residual activity,[6],102%
same,residual activity,[7],89%
same,residual activity,[8],91%
same,residual activity,[9],81%
same,residual activity,[10],102%
CC(=O)O/N=C1\C(=C2\C(=O)Nc3cc(Br)ccc32)Nc2ccccc21,residual activity,[1],92%
same,residual activity,[2],70%
same,residual activity,[3],92%
same,residual activity,[4],87%
same,residual activity,[5],134%
same,residual activity,[6],67%
same,residual activity,[7],84%
same,residual activity,[8],84%
same,residual activity,[9],79%
same,residual activity,[10],76%
N#Cc1cnc2cnc(NCc3cccnc3)cc2c1Nc1ccc(F)c(Cl)c1,residual activity,[1],3%
same,residual activity,[2],2%
same,residual activity,[3],27%
same,residual activity,[4],18%
same,residual activity,[5],84%
same,residual activity,[6],63%
same,residual activity,[7],97%
same,residual activity,[8],94%
Ic1cccc(CSc2nnc(-c3ccncc3)o2)c1,residual activity,[1],106%
same,residual activity,[2],84%
same,residual activity,[3],104%
same,residual activity,[4],73%
same,residual activity,[5],93%
same,residual activity,[6],86%
same,residual activity,[7],78%
same,residual activity,[8],84%
same,residual activity,[9],72%
same,residual activity,[10],74%
CO[C@H]1C[C@@H]2CC[C@@H](C)[C@@](O)(O2)C(=O)C(=O)N2CCCC[C@H]2C(=O)O[C@H]([C@H](C)C[C@@H]2CC[C@@H](O)[C@H](OC)C2)CC(=O)[C@H](C)/C=C(\C)[C@@H](O)[C@@H](OC)C(=O)[C@H](C)C[C@H](C)/C=C/C=C/C=C/1C,residual activity,[1],94%
same,residual activity,[2],116%
same,residual activity,[3],105%
same,residual activity,[4],141%
same,residual activity,[5],110%
same,residual activity,[6],142%
same,residual activity,[7],97%
same,residual activity,[8],93%
same,residual activity,[9],75%
same,residual activity,[10],66%
O=C1c2ccccc2-[n+]2ccc3c([nH]c4ccccc43)c21,residual activity,[1],108%
same,residual activity,[2],99%
same,residual activity,[3],110%
same,residual activity,[4],91%
same,residual activity,[5],144%
same,residual activity,[6],130%
same,residual activity,[7],81%
same,residual activity,[8],74%
same,residual activity,[9],75%
same,residual activity,[10],74%
CC#CC(=O)Nc1cc2c(Nc3ccc(F)c(Cl)c3)ncnc2cn1,residual activity,[1],92%
same,residual activity,[2],105%
same,residual activity,[3],88%
same,residual activity,[4],101%
same,residual activity,[5],82%
same,residual activity,[6],109%
same,residual activity,[7],91%
same,residual activity,[8],91%
same,residual activity,[9],98%
same,residual activity,[10],81%
Oc1ccc(Nc2nc(-c3ccc(Cl)cc3)cs2)cc1,residual activity,[1],129%
same,residual activity,[2],130%
same,residual activity,[3],77%
same,residual activity,[4],52%
same,residual activity,[5],126%
same,residual activity,[6],82%
same,residual activity,[7],93%
same,residual activity,[8],97%
same,residual activity,[9],97%
same,residual activity,[10],90%
Oc1n[nH]c2nnc(-c3c(-c4ccccc4)nn4ccccc34)cc12,residual activity,[1],116%
same,residual activity,[2],111%
same,residual activity,[3],84%
same,residual activity,[4],89%
same,residual activity,[5],123%
same,residual activity,[6],84%
same,residual activity,[7],85%
same,residual activity,[8],84%
same,residual activity,[9],75%
same,residual activity,[10],83%
Cn1nc2c3c(cccc31)C(=O)c1ccccc1-2,residual activity,[1],102%
same,residual activity,[2],84%
same,residual activity,[3],71%
same,residual activity,[4],45%
same,residual activity,[5],91%
same,residual activity,[6],44%
same,residual activity,[7],80%
same,residual activity,[8],66%
same,residual activity,[9],81%
same,residual activity,[10],77%
NC(=O)c1ccc2[nH]c(-c3ccc(Oc4ccc(Cl)cc4)cc3)nc2c1,residual activity,[1],89%
same,residual activity,[2],80%
same,residual activity,[3],121%
same,residual activity,[4],116%
same,residual activity,[5],108%
same,residual activity,[6],119%
same,residual activity,[7],83%
same,residual activity,[8],83%
same,residual activity,[9],75%
same,residual activity,[10],69%
CN(C)c1ccc(/C=C2\C(=O)Nc3ccccc32)cc1,residual activity,[1],98%
same,residual activity,[2],85%
same,residual activity,[3],77%
same,residual activity,[4],93%
same,residual activity,[5],92%
same,residual activity,[6],112%
same,residual activity,[7],106%
same,residual activity,[8],91%
same,residual activity,[9],88%
same,residual activity,[10],76%
Nc1cccc(-c2cc3c(Oc4cccc(O)c4)ncnc3[nH]2)c1,residual activity,[1],120%
same,residual activity,[2],91%
same,residual activity,[3],75%
same,residual activity,[4],34%
same,residual activity,[5],118%
same,residual activity,[6],84%
same,residual activity,[7],86%
same,residual activity,[8],91%
same,residual activity,[9],78%
same,residual activity,[10],83%
O=C1Nc2ccccc2/C1=C1/Nc2ccccc2/C1=N\OCCC(O)CO (centres undefined),residual activity,[1],21%
same,residual activity,[2],5%
same,residual activity,[3],58%
same,residual activity,[4],11%
same,residual activity,[5],98%
same,residual activity,[6],44%
same,residual activity,[7],75%
same,residual activity,[8],64%
same,residual activity,[9],72%
same,residual activity,[10],75%
c1ccc(-c2n[nH]c3c2oc2ccccc23)cc1,residual activity,[3],85%
same,residual activity,[4],84%
same,residual activity,[5],83%
same,residual activity,[6],123%
same,residual activity,[7],92%
same,residual activity,[8],90%
same,residual activity,[9],85%
same,residual activity,[10],67%
COc1cc2ncc(-c3ccccc3)nc2cc1OC,residual activity,[3],81%
same,residual activity,[4],82%
same,residual activity,[5],127%
same,residual activity,[6],144%
same,residual activity,[7],95%
same,residual activity,[8],99%
same,residual activity,[9],88%
same,residual activity,[10],75%
COc1cc2ncnc(Nc3ccc(O)c(Br)c3)c2cc1OC,residual activity,[1],97%
same,residual activity,[2],94%
same,residual activity,[3],66%
same,residual activity,[4],29%
same,residual activity,[5],78%
same,residual activity,[6],66%
same,residual activity,[7],87%
same,residual activity,[8],70%
same,residual activity,[9],64%
same,residual activity,[10],54%
c1ccc(-c2n[nH]cc2-c2ccnc3ccccc23)nc1,residual activity,[1],95%
same,residual activity,[2],102%
same,residual activity,[3],96%
same,residual activity,[4],85%
same,residual activity,[7],99%
same,residual activity,[8],100%
same,residual activity,[9],80%
same,residual activity,[10],72%
N#CCCc1ccc2c(c1)-c1[nH]c3ccc([N+](=O)[O-])cc3c1CC(=O)N2,residual activity,[4],69%
same,residual activity,[5],120%
Cn1cnc2cc3c(Nc4cccc(Br)c4)ncnc3cc21,residual activity,[1],95%
same,residual activity,[2],98%
same,residual activity,[3],75%
same,residual activity,[4],63%
same,residual activity,[5],84%
same,residual activity,[6],97%
same,residual activity,[7],92%
same,residual activity,[8],88%
same,residual activity,[9],105%
same,residual activity,[10],82%

# Reference: ChEMBL document CHEMBL2218924, “A broad activity screen in support of a chemogenomic map for kinase signalling research and drug discovery” (Biochem J, 2013)
